Assays:
Experiment in all cases: DAPPL (digital affinity profiling via proximity ligation, sequencing); 10 mM Tris-HCl pH 7.5, 50 mM NaCl, 1 mM DTT, 4% glycerol, room temperature, 30 min; GST-TFs on glutathione beads, 16-mer random dsDNA library, 0.1% formaldehyde crosslink after washing; high values mean tight binding
Conditions in all cases: protein: recombinant; tags: N-terminal GST; dsDNA, one strand shown
FLI1 = molecular target: T1, FLI1 (Homo sapiens, UniProt Q01543 1-452)
T1 sequence: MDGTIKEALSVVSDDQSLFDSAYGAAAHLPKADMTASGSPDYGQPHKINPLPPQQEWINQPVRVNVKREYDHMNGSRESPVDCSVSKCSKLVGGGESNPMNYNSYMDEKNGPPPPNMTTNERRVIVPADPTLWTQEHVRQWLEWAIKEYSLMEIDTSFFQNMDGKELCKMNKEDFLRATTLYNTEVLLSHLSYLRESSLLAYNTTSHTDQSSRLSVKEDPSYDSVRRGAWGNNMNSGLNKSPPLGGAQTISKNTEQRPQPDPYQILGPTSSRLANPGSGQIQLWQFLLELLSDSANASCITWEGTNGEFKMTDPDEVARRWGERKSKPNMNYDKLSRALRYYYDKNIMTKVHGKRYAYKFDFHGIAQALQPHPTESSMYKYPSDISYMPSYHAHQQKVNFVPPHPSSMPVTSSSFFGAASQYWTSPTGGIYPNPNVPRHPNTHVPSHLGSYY
How it was run: (§1)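 Beads coated with glutathione captured GST-fused human transcription factors that had been expressed in yeast, and the factors were then given DNA barcodes and pooled with a tag-only sample. The pools were incubated with 200 nmole of a random double-stranded 16-mer DNA library in Tris/NaCl/DTT/glycerol buffer for 30 min at room temperature, washed, crosslinked with 0.1% formaldehyde and proximity-ligated with BsaI/T4 ligase at 37 °C for 1 h. PCR amplification and Illumina NextSeq500 sequencing came last. Binding signal is each hexamer's read frequency for a factor divided by its frequency for the tag-only sample.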

ELK1 = molecular target: T2, ELK1 (Homo sapiens, UniProt P19419 1-428)
T2 sequence: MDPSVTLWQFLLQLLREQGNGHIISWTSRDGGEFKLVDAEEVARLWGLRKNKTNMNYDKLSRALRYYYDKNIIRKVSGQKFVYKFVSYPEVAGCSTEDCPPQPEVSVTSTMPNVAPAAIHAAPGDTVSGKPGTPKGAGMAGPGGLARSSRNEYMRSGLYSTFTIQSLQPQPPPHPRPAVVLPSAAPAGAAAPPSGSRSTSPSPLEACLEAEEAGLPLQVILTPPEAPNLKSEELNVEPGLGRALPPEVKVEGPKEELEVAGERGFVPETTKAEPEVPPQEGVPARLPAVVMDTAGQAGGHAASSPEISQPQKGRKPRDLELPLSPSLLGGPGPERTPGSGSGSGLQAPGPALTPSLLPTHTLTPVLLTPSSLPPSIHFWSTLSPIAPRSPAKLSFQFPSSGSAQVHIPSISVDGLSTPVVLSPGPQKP
How it was run: as §1

GABPA = molecular target: T3, GABPA (Homo sapiens, UniProt Q06546 1-454)
T3 sequence: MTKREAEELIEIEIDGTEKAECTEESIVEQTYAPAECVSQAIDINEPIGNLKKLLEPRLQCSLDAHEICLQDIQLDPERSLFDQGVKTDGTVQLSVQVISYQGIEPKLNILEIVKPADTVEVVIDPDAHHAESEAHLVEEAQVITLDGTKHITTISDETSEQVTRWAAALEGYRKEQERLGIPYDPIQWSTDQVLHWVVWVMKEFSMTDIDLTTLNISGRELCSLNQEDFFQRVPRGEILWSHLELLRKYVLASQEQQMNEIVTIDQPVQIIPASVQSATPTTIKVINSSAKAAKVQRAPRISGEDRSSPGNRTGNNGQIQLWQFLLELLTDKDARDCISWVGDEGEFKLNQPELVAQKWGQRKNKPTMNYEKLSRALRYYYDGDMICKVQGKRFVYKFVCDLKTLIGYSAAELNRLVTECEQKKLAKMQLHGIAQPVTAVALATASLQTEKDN
How it was run: as §1

ERG = molecular target: T4, ERG (Homo sapiens, UniProt P11308 1-479)
T4 sequence: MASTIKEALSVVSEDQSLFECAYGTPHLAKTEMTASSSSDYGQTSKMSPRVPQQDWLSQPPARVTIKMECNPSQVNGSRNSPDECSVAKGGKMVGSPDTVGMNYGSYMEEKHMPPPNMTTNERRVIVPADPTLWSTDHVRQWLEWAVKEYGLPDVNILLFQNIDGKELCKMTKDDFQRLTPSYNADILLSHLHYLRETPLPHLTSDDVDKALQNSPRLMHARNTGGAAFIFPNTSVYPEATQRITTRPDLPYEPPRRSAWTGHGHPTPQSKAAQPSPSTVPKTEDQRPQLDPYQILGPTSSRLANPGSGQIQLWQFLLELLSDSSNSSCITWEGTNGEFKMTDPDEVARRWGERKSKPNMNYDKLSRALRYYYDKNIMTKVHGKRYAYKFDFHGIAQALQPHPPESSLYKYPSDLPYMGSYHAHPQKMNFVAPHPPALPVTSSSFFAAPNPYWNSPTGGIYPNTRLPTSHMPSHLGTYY
How it was run: as §1

ELF1 = ELF1 (Homo sapiens, UniProt P32519 1-619)
How it was run: as §1

EHF = molecular target: T5, EHF (Homo sapiens, UniProt Q9NZC4 1-300)
T5 sequence: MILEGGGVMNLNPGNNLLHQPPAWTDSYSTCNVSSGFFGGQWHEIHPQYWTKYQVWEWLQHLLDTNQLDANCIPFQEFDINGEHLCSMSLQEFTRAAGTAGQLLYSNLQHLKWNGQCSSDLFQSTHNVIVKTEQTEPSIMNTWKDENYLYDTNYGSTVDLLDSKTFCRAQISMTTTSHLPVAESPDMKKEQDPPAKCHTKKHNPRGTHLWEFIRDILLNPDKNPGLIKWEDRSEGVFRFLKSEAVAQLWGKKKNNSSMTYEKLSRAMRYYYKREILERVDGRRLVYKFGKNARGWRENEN
How it was run: as §1

SPI1 = SPI1 (Homo sapiens, UniProt P17947 1-270)
How it was run: as §1

SPIB = SPIB (Homo sapiens, UniProt Q01892 1-262)
How it was run: as §1

ELK3 = molecular target: T6, ELK3 (Homo sapiens, UniProt P41970 1-407)
T6 sequence: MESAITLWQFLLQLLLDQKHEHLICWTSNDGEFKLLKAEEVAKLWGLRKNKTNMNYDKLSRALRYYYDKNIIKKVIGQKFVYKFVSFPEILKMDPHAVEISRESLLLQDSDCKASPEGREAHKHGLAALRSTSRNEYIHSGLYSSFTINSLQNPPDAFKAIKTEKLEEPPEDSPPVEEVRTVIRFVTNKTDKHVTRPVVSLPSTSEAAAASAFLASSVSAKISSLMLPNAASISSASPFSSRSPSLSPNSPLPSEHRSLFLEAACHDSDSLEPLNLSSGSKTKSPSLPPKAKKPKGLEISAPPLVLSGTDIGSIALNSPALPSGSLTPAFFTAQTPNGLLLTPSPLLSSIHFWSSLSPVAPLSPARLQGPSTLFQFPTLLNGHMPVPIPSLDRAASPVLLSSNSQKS
How it was run: as §1

FEV = molecular target: T7, FEV (Homo sapiens, UniProt Q99581 1-238)
T7 sequence: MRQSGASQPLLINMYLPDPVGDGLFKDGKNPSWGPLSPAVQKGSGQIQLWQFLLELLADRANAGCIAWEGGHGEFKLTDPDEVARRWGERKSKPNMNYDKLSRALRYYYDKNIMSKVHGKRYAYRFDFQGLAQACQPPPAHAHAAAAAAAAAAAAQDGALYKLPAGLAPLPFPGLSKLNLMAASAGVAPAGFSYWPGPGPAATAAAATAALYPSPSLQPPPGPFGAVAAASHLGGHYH
How it was run: as §1

ETV5 = ETV5 (Homo sapiens, UniProt P41161 1-510)
How it was run: as §1

SPIC = molecular target: T8, SPIC (Homo sapiens, UniProt Q8N5J4 1-248)
T8 sequence: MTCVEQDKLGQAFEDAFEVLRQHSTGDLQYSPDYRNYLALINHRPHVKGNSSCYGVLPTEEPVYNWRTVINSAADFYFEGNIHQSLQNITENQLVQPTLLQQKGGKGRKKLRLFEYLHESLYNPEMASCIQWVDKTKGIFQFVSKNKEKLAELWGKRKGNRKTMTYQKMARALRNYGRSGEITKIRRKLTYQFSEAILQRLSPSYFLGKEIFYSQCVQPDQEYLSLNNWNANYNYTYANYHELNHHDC
How it was run: as §1

ELF4 = ELF4 (Homo sapiens, UniProt Q99607 1-663)
How it was run: as §1

ELK4 = molecular target: T9, ELK4 (Homo sapiens, UniProt P28324-2 1-405)
T9 sequence: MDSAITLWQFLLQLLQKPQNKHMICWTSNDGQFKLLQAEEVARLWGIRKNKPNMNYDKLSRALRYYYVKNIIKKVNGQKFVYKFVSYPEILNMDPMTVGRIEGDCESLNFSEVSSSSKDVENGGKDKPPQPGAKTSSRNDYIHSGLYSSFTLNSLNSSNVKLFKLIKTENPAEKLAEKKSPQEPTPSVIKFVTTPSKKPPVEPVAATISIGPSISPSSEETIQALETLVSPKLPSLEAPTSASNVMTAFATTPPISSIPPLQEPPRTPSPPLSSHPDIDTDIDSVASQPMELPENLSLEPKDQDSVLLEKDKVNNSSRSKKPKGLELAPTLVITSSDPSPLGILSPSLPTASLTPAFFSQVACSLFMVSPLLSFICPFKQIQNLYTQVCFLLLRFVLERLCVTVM
How it was run: as §1

ETV2 = molecular target: T10, ETV2 (Homo sapiens, UniProt O00321 1-342)
T10 sequence: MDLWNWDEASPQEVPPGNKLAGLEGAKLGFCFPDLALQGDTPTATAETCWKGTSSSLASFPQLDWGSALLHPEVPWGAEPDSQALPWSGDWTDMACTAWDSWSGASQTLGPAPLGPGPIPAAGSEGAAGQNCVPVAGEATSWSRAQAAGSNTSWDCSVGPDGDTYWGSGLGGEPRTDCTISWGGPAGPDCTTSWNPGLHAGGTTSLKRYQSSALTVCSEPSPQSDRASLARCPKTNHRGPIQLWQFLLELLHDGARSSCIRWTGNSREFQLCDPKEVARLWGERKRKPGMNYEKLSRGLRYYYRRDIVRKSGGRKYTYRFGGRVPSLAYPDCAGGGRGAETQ
How it was run: as §1

ELF3 = molecular target: T11, ELF3 (Homo sapiens, UniProt P78545 1-371)
T11 sequence: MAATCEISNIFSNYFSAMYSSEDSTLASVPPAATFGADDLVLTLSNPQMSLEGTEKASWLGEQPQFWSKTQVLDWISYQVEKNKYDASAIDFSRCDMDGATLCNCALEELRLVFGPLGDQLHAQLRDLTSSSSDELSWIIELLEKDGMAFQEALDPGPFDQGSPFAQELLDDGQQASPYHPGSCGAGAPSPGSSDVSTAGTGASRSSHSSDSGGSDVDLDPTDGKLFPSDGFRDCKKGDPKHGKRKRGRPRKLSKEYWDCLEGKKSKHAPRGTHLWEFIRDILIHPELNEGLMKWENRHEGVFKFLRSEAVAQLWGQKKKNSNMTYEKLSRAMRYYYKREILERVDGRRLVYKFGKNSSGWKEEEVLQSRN
How it was run: as §1

ETV1 = ETV1 (Homo sapiens, UniProt P50549 1-477)
How it was run: as §1

Chain of ETV5 (P41161 whole entry): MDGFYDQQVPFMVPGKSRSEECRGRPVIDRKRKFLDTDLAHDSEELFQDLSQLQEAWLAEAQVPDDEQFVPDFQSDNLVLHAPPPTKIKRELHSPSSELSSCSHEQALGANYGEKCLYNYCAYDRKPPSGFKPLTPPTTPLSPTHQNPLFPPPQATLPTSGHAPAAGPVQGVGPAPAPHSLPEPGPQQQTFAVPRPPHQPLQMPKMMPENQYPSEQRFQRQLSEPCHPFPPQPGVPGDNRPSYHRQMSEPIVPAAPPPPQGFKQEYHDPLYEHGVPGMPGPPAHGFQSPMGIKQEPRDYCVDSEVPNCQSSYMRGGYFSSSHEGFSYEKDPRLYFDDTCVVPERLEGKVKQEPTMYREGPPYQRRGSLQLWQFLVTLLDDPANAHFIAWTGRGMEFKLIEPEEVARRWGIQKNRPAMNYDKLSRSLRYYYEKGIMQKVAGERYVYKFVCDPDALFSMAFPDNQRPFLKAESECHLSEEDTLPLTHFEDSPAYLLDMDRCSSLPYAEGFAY
Chain of ETV1 (P50549 whole entry): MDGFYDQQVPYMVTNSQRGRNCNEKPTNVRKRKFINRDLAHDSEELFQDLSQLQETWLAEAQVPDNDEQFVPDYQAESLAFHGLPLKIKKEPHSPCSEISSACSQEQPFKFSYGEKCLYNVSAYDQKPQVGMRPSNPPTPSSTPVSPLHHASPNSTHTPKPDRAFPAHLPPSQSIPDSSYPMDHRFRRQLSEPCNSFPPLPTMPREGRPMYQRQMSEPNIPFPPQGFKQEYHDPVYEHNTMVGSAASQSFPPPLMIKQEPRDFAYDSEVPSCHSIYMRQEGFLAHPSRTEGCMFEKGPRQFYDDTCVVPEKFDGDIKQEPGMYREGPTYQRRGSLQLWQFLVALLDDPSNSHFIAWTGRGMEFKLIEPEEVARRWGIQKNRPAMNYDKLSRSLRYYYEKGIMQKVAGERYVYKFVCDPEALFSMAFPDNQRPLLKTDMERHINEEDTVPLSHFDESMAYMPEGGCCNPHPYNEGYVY
Chain of ELF4 (Q99607 whole entry): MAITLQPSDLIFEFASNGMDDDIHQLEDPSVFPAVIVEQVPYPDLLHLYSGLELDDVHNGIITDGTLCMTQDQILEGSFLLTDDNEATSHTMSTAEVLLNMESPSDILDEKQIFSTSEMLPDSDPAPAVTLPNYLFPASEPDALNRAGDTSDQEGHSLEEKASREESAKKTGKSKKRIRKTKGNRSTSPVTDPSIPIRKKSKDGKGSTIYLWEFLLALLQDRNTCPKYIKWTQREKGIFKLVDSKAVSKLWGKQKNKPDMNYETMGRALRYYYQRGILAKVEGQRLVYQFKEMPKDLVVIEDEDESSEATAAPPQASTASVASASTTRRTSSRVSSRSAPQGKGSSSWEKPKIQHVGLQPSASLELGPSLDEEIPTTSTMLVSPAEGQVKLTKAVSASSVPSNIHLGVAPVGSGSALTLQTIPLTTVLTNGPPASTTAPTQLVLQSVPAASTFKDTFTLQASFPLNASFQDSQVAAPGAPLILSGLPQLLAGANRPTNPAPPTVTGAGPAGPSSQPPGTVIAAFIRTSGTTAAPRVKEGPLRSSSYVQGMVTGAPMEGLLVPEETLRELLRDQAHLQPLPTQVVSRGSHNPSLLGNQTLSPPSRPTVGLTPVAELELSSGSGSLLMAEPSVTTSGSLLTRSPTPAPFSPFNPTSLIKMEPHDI
Chain of ELF1 (P32519 whole entry): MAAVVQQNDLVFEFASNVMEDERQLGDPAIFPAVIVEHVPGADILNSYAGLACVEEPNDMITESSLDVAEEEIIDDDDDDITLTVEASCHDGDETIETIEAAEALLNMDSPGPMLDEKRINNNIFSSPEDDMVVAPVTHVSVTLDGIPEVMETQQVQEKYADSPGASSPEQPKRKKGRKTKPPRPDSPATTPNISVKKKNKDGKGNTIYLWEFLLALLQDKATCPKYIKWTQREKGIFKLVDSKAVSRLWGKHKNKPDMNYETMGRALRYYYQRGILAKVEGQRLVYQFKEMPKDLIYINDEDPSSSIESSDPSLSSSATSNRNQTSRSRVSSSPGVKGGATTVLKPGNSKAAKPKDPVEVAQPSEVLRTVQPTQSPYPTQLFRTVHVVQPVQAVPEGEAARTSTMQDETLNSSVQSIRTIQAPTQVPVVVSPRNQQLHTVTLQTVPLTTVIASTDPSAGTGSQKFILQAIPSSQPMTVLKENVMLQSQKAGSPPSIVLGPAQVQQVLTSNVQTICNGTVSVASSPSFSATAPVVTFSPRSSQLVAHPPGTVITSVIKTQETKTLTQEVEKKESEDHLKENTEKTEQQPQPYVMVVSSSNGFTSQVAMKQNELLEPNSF
Chain of SPIB (Q01892 whole entry): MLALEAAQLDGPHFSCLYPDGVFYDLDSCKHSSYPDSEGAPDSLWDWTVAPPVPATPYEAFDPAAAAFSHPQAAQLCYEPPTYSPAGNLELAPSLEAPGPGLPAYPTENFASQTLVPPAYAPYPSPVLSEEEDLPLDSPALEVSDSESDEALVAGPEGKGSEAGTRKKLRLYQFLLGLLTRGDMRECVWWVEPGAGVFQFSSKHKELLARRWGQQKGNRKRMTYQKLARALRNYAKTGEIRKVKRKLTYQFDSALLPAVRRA

Sequence	binding signal (FLI1)	binding signal (ELK1)	binding signal (GABPA)	binding signal (ERG)	binding signal (ELF1)	binding signal (EHF)	binding signal (SPI1)	binding signal (SPIB)	binding signal (ELK3)	binding signal (FEV)	binding signal (ETV5)	binding signal (SPIC)	binding signal (ELF4)	binding signal (ELK4)	binding signal (ETV2)	binding signal (ELF3)	binding signal (ETV1)
CGGAAA	1.89 fold enrichment (6-mer frequency, TF over GST control)	2.13 fold enrichment (6-mer frequency, TF over GST control)	1.88 fold enrichment (6-mer frequency, TF over GST control)	2.63 fold enrichment (6-mer frequency, TF over GST control)	1.87 fold enrichment (6-mer frequency, TF over GST control)	2.31 fold enrichment (6-mer frequency, TF over GST control)	1.89 fold enrichment (6-mer frequency, TF over GST control)	2.22 fold enrichment (6-mer frequency, TF over GST control)	2.28 fold enrichment (6-mer frequency, TF over GST control)	3.21 fold enrichment (6-mer frequency, TF over GST control)	2.32 fold enrichment (6-mer frequency, TF over GST control)	1.94 fold enrichment (6-mer frequency, TF over GST control)	1.84 fold enrichment (6-mer frequency, TF over GST control)	1.55 fold enrichment (6-mer frequency, TF over GST control)	2 fold enrichment (6-mer frequency, TF over GST control)	2.13 fold enrichment (6-mer frequency, TF over GST control)	2.17 fold enrichment (6-mer frequency, TF over GST control)
GAAGTG	1.46 fold enrichment (6-mer frequency, TF over GST control)	1.7 fold enrichment (6-mer frequency, TF over GST control)	1.49 fold enrichment (6-mer frequency, TF over GST control)	1.87 fold enrichment (6-mer frequency, TF over GST control)	1.52 fold enrichment (6-mer frequency, TF over GST control)	1.71 fold enrichment (6-mer frequency, TF over GST control)	2.8 fold enrichment (6-mer frequency, TF over GST control)	1.61 fold enrichment (6-mer frequency, TF over GST control)	1.75 fold enrichment (6-mer frequency, TF over GST control)	1.88 fold enrichment (6-mer frequency, TF over GST control)	1.73 fold enrichment (6-mer frequency, TF over GST control)	2.01 fold enrichment (6-mer frequency, TF over GST control)	1.6 fold enrichment (6-mer frequency, TF over GST control)	1.32 fold enrichment (6-mer frequency, TF over GST control)	1.65 fold enrichment (6-mer frequency, TF over GST control)	1.65 fold enrichment (6-mer frequency, TF over GST control)	1.86 fold enrichment (6-mer frequency, TF over GST control)
